What was measured:
Test in all cases: DAPPL (digital affinity profiling via proximity ligation, sequencing); 10 mM Tris-HCl pH 7.5, 50 mM NaCl, 1 mM DTT, 4% glycerol, room temperature, 30 min; GST-TFs on glutathione beads, 16-mer random dsDNA library, 0.1% formaldehyde crosslink after washing; high values mean tight binding
FLI1 = target: T1, FLI1 (Homo sapiens, UniProt Q01543 1-452); details: protein: recombinant; tags: N-terminal GST; dsDNA, one strand shown
T1 sequence: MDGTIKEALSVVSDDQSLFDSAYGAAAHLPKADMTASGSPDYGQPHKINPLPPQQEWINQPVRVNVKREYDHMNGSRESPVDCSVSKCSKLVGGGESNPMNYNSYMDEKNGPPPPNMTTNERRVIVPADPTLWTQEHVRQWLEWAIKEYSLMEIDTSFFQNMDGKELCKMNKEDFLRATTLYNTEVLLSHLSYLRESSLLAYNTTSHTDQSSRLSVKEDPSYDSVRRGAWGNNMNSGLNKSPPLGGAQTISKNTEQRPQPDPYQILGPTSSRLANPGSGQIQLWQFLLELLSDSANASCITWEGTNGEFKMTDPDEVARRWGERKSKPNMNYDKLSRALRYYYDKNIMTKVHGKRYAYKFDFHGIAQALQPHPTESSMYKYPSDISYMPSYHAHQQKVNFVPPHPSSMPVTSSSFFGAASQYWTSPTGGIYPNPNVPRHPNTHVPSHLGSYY
Summary of the method: (§1)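 Human transcription factors were made in yeast as GST fusions, captured on glutathione beads and barcoded with DNA. With a tag-only sample included, the pool was incubated with 200 nmole of a random double-stranded 16-mer DNA library in Tris/NaCl/DTT/glycerol buffer at room temperature for 30 min, then crosslinked with 0.1% formaldehyde after washing, ligated by proximity, amplified and sequenced. For binding signal, each hexamer's read frequency for a factor is divided by its frequency for the tag-only sample.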

ELK1 = target: T2, ELK1 (Homo sapiens, UniProt P19419 1-428); details: protein: recombinant; tags: N-terminal GST; dsDNA, one strand shown
T2 sequence: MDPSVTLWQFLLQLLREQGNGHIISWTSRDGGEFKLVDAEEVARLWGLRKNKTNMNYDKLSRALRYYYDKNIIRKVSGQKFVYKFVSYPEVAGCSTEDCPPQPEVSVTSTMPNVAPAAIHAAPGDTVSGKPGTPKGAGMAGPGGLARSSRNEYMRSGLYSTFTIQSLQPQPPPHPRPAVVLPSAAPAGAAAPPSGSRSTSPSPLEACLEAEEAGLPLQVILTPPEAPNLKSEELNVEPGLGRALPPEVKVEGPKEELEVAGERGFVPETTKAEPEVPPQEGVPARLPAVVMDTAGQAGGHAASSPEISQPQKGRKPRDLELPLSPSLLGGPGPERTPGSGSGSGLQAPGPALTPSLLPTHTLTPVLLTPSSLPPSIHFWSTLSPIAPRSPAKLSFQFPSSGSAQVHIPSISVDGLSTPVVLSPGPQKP
Summary of the method: as §1

GABPA = target: T3, GABPA (Homo sapiens, UniProt Q06546 1-454); details: protein: recombinant; tags: N-terminal GST; dsDNA, one strand shown
T3 sequence: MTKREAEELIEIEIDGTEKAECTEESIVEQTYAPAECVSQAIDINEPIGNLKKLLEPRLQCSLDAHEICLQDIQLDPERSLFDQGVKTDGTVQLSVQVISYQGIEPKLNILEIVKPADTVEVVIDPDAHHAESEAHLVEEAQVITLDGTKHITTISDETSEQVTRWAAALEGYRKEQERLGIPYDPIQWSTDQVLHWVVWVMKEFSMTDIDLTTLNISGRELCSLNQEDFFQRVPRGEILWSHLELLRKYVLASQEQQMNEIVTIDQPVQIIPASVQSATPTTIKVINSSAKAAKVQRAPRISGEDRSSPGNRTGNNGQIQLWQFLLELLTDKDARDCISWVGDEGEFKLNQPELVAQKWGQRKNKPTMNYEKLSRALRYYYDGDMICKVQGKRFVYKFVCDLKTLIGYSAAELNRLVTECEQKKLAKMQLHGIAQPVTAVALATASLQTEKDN
Summary of the method: as §1

ERG = target: T4, ERG (Homo sapiens, UniProt P11308 1-479); details: protein: recombinant; tags: N-terminal GST; dsDNA, one strand shown
T4 sequence: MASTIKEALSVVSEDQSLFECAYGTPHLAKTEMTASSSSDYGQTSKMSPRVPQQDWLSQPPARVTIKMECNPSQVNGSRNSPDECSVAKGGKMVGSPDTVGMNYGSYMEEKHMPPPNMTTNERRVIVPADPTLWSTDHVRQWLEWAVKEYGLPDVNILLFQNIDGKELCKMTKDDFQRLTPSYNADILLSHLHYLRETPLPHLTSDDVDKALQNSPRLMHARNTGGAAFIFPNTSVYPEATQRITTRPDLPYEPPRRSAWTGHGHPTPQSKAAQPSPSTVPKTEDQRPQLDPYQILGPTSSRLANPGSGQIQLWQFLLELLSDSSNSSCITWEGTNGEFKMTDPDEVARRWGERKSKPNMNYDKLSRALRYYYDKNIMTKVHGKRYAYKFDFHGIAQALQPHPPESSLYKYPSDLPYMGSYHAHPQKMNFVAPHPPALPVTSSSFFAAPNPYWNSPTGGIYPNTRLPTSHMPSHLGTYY
Summary of the method: as §1

ELF1 = ELF1 (Homo sapiens, UniProt P32519 1-619); details: protein: recombinant; tags: N-terminal GST; dsDNA, one strand shown
Summary of the method: as §1

EHF = target: T5, EHF (Homo sapiens, UniProt Q9NZC4 1-300); details: protein: recombinant; tags: N-terminal GST; dsDNA, one strand shown
T5 sequence: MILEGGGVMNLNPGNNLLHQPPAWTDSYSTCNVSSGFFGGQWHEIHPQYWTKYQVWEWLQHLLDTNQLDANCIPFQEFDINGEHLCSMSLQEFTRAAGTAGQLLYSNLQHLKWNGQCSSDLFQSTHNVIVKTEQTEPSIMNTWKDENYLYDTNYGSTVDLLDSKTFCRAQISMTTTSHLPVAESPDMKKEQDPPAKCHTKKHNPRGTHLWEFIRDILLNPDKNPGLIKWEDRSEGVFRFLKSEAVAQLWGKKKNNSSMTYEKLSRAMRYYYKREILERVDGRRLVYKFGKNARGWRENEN
Summary of the method: as §1

SPIB = SPIB (Homo sapiens, UniProt Q01892 1-262); details: protein: recombinant; tags: N-terminal GST; dsDNA, one strand shown
Summary of the method: as §1

ELK3 = target: T6, ELK3 (Homo sapiens, UniProt P41970 1-407); details: protein: recombinant; tags: N-terminal GST; dsDNA, one strand shown
T6 sequence: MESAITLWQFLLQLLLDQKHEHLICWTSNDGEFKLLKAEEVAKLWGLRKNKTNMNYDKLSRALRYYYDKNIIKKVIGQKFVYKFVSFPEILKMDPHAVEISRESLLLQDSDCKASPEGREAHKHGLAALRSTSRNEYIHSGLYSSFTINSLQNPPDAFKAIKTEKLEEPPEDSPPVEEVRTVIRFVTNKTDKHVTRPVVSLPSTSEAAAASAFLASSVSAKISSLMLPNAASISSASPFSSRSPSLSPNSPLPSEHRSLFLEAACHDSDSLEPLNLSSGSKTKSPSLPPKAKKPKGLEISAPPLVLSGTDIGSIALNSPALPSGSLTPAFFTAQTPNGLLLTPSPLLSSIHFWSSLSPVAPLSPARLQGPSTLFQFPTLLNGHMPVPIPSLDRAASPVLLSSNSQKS
Summary of the method: as §1

FEV = target: T7, FEV (Homo sapiens, UniProt Q99581 1-238); details: protein: recombinant; tags: N-terminal GST; dsDNA, one strand shown
T7 sequence: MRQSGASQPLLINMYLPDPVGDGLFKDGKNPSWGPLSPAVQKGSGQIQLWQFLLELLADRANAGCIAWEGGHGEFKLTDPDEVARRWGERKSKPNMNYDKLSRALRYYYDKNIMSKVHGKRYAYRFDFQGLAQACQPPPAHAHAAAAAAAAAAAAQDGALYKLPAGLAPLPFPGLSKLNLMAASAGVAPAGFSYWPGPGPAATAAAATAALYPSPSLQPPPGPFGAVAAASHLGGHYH
Summary of the method: as §1

ETV5 = ETV5 (Homo sapiens, UniProt P41161 1-510); details: protein: recombinant; tags: N-terminal GST; dsDNA, one strand shown
Summary of the method: as §1

HSF1 = HSF1 (Homo sapiens, UniProt Q00613 1-529); details: protein: recombinant; tags: N-terminal GST; chain copies: 3; dsDNA, one strand shown
Summary of the method: as §1

SPIC = target: T8, SPIC (Homo sapiens, UniProt Q8N5J4 1-248); details: protein: recombinant; tags: N-terminal GST; dsDNA, one strand shown
T8 sequence: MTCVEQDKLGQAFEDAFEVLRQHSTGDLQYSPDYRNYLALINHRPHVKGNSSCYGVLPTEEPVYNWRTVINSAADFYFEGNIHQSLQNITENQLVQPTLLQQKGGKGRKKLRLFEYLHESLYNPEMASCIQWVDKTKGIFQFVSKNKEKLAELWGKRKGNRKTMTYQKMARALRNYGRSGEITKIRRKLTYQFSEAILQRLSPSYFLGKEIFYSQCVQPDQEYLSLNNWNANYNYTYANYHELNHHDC
Summary of the method: as §1

ELF4 = ELF4 (Homo sapiens, UniProt Q99607 1-663); details: protein: recombinant; tags: N-terminal GST; dsDNA, one strand shown
Summary of the method: as §1

ELK4 = target: T9, ELK4 (Homo sapiens, UniProt P28324-2 1-405); details: protein: recombinant; tags: N-terminal GST; dsDNA, one strand shown
T9 sequence: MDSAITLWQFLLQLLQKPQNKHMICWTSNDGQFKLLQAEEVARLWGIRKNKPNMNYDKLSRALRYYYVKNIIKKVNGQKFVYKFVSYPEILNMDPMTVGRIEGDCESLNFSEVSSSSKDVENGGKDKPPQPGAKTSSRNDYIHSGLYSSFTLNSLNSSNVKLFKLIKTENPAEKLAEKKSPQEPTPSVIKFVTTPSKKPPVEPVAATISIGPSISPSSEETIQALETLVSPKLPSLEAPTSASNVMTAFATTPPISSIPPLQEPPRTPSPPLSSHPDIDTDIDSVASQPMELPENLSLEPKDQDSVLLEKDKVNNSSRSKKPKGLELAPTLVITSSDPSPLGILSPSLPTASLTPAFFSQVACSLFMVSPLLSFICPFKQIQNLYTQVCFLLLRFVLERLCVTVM
Summary of the method: as §1

ELF3 = target: T10, ELF3 (Homo sapiens, UniProt P78545 1-371); details: protein: recombinant; tags: N-terminal GST; dsDNA, one strand shown
T10 sequence: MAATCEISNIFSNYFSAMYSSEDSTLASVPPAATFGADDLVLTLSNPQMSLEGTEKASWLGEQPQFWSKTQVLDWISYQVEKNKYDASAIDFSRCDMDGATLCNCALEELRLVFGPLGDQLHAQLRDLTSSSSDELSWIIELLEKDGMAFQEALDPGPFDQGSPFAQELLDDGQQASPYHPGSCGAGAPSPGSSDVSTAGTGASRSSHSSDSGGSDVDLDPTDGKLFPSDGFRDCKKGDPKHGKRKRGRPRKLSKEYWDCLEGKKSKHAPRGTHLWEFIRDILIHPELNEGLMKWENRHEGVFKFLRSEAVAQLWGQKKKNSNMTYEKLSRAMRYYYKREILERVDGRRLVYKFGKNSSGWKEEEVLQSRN
Summary of the method: as §1

CRX = CRX (Homo sapiens, UniProt O43186 1-299); details: protein: recombinant; tags: N-terminal GST; dsDNA, one strand shown
Summary of the method: as §1

ETV1 = ETV1 (Homo sapiens, UniProt P50549 1-477); details: protein: recombinant; tags: N-terminal GST; dsDNA, one strand shown
Summary of the method: as §1

Chain of ELF4 (Q99607 whole entry): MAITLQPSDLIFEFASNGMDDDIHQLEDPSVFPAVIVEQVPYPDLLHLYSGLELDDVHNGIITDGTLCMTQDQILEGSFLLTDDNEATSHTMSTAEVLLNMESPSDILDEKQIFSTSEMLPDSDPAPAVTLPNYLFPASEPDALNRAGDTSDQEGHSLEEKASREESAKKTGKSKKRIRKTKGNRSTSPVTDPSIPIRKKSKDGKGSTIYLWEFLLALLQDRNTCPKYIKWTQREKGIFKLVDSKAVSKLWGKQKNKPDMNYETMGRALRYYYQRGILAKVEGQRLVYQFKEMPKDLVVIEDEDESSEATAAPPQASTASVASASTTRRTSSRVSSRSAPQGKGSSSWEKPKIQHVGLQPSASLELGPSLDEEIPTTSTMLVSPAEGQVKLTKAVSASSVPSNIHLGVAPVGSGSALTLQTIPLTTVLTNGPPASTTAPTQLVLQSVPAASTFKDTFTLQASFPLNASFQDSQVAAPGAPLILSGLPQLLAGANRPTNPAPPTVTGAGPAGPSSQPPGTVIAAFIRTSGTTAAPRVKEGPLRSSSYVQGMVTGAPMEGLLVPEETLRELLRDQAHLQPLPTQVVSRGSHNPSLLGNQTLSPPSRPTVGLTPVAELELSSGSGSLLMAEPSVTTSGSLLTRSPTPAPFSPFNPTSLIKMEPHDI
Chain of HSF1 (Q00613 whole entry): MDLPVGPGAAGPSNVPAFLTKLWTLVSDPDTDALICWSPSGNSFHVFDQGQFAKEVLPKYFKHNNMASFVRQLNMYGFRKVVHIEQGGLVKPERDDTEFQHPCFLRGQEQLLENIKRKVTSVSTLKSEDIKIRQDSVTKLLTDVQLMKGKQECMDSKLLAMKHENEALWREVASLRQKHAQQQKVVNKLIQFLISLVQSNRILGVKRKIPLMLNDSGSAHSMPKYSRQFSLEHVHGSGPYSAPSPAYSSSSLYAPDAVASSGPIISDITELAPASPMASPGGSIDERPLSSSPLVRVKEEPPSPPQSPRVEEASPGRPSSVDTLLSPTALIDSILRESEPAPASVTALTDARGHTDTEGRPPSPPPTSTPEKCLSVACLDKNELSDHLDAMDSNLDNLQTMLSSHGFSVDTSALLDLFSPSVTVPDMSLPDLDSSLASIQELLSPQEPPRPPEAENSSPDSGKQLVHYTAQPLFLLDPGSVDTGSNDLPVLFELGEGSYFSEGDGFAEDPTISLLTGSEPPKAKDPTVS
Chain of ETV5 (P41161 whole entry): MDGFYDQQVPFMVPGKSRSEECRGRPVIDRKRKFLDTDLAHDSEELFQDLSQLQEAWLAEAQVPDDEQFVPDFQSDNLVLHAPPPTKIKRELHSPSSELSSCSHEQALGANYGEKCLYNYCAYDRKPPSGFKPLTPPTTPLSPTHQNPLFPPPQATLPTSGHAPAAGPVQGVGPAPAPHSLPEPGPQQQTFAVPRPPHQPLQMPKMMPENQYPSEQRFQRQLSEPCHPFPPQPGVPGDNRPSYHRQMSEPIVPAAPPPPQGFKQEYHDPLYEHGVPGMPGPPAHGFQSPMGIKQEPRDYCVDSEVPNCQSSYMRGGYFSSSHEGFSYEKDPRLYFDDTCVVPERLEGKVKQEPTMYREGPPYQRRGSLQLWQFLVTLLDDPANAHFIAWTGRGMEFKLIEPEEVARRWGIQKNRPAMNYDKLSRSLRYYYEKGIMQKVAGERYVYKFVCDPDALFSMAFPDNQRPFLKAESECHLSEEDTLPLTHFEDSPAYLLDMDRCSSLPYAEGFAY
Chain of ETV1 (P50549 whole entry): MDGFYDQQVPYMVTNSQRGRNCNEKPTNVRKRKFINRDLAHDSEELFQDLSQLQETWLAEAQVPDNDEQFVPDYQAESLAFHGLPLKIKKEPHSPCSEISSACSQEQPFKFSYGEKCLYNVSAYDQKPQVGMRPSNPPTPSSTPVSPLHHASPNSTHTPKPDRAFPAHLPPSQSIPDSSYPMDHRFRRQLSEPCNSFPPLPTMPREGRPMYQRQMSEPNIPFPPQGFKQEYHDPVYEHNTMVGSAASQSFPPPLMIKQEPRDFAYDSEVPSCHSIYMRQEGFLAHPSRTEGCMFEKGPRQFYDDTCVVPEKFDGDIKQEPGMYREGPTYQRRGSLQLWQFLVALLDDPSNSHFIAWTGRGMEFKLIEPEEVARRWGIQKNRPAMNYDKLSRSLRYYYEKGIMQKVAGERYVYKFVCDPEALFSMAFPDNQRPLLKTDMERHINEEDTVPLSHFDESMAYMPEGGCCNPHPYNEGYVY
Chain of ELF1 (P32519 whole entry): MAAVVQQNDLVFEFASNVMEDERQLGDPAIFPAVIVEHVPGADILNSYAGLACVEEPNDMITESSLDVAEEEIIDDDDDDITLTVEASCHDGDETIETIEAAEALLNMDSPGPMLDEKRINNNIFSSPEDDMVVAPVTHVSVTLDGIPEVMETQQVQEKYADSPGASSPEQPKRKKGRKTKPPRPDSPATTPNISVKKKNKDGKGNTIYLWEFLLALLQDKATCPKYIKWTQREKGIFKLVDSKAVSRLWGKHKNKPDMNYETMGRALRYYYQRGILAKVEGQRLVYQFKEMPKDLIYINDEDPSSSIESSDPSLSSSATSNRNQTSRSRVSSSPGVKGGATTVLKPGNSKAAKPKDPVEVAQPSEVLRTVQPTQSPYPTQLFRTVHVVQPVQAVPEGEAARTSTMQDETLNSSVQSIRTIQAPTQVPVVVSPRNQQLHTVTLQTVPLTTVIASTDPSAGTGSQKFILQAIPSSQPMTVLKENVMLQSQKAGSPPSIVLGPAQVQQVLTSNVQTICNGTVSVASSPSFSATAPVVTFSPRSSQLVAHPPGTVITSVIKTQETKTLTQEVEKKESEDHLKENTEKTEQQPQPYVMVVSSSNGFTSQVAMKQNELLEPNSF
Chain of SPIB (Q01892 whole entry): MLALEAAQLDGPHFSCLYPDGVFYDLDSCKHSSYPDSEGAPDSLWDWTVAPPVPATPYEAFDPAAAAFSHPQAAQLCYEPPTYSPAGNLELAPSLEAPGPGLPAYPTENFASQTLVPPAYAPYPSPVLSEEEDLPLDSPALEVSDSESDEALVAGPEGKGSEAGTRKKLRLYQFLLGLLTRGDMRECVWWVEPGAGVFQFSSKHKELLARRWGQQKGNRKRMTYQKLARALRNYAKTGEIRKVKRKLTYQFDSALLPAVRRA
Chain of CRX (O43186 whole entry): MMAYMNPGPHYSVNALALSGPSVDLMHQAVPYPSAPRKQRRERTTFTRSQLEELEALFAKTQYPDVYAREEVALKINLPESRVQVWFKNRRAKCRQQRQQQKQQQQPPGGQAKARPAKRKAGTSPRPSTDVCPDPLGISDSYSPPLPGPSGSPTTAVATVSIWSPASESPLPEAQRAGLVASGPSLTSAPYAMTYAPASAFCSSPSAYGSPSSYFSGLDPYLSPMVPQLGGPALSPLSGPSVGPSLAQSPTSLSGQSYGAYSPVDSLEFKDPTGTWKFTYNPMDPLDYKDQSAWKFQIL

Sequence: AAGGTT
- binding signal (FLI1): 1.09 fold enrichment (6-mer frequency, TF over GST control)
- binding signal (ELK1): 1.15 fold enrichment (6-mer frequency, TF over GST control)
- binding signal (GABPA): 1.13 fold enrichment (6-mer frequency, TF over GST control)
- binding signal (ERG): 1.07 fold enrichment (6-mer frequency, TF over GST control)
- binding signal (ELF1): 1.05 fold enrichment (6-mer frequency, TF over GST control)
- binding signal (EHF): 1.1 fold enrichment (6-mer frequency, TF over GST control)
- binding signal (SPIB): 1.01 fold enrichment (6-mer frequency, TF over GST control)
- binding signal (ELK3): 1.12 fold enrichment (6-mer frequency, TF over GST control)
- binding signal (FEV): 1.02 fold enrichment (6-mer frequency, TF over GST control)
- binding signal (ETV5): 1.01 fold enrichment (6-mer frequency, TF over GST control)
- binding signal (HSF1): 1.27 fold enrichment (6-mer frequency, TF over GST control)
- binding signal (SPIC): 1.03 fold enrichment (6-mer frequency, TF over GST control)
- binding signal (ELF4): 1.09 fold enrichment (6-mer frequency, TF over GST control)
- binding signal (ELK4): 1.12 fold enrichment (6-mer frequency, TF over GST control)
- binding signal (ELF3): 1.35 fold enrichment (6-mer frequency, TF over GST control)
- binding signal (CRX): 1.17 fold enrichment (6-mer frequency, TF over GST control)
- binding signal (ETV1): 1.07 fold enrichment (6-mer frequency, TF over GST control)

From paper PMC7862700, “An all-to-all approach to the identification of sequence-specific readers for epigenetic DNA modifications on cytosine”
